# High-throughput results as filed in PubChem BioAssay.
# Most compounds without a hit are left out; they make up all but 19% or so of the library.
# IL1B secr inh – blocks inflammasome-driven IL-1 beta release; THP-1 LPS/ATP IL-1B secretion, AlphaLISA, 16 h; stronger effect = lower value; activity change, % at 57.5 µM; actives 4.7% (n = 360,000); AID 743279; in the data active = activity change below about -50%; inconclusive = mostly about -30% to -49%
#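 Secreted IL-1B measured by AlphaLISA bead assay after 16 h compound exposure of THP-1 cells; compounds (final up to 57.5 uM) added 1 h before LPS (250 ng/mL) and ATP (1.25 mM) stimulation; lower signal means less secretion.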
# HT1080 IDH1KD tx – HT-1080 IDH1 knockdown cell toxicity (counter line) | actives 2% (n = 360,000) | HT-1080 IDH1 knockdown viability, ATP luminescence, 48 h | AID 686971 | Potency, µM (series often up to 46.1 µM), for inactives: at the top dose activity, negative = toxicity, usual class: cytotoxic;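 note: potency is the fitted concentration of half-maximal effect; 0% = DMSO wells and -100% = cell-free medium wells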
#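 Using the IDH1-knockdown HT-1080 line run in the same batch and compound series as the NT line, viability after 48 h at 37 °C was determined by CellTiter-Glo luminescence and expressed as % activity.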
# DT40 TDP1 CPT – DT40-hTDP1 cell growth loss with CPT | Potency, µM (doses to about 46.2 µM), for the others: at the top dose activity change, negative = growth inhibition, actives largely listed as inhibitors | AID 686979 | actives 12% (n = 420,000) | chicken DT40 Tdp1-/-;hTDP1 cells + 20 nM CPT, ATP luminescence, 48 h; note: potency is the fitted concentration of half-maximal effect; nearly all actives have a fitted effect of over 55% in size
#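 Chicken DT40 Tdp1-/- cells stably complemented with human TDP1 were seeded at 400 cells/well in medium containing 20 nM camptothecin, exposed to pin-transferred compounds, and grown at 37 °C for at least 48 hr. Viability was read as ATP luminescence.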
# TDP1 cell noCPT – qHTS for Inhibitors of human tyrosyl-DNA phosphodiesterase 1 (TDP1): qHTS in cells in absence of CPT; actives 15% (n = 420,000); Potency, µM (doses to about 46.2 µM), without a hit: at the top dose activity change, negative = growth inhibition, most hits filed as inhibitors; DT40 Tdp1-/- hTDP1 cells, no CPT, ATP luminescence, 48 h; AID 686978, 2013; note: potency is the fitted concentration of half-maximal effect; nearly all actives have a fitted effect of over 55% in size
#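 Chicken DT40 Tdp1-/- cells stably complemented with human TDP1 were seeded at 400 cells/well with DMSO in place of 20 nM camptothecin. After compound pinning, cells grew at least 48 hr at 37 °C; viability read by CellTiter-Glo luminescence.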
# HT1080-NT tox – kills 2HG-producing HT-1080-NT fibrosarcoma cells | actives 1.6% (n = 360,000) | Potency, µM (highest dose often 46.1 µM), for the others: top-dose activity, negative = less viability, hits mostly cytotoxic | HT-1080-NT fibrosarcoma viability, CellTiter-Glo ATP luminescence, 48 h | AID 686970;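 note: NT is the 2HG producing partner of a matched IDH1 knockdown line; potency is the fitted concentration of half-maximal effect; 0% = DMSO-treated cells and -100% = media-only wells without cells; nearly all actives have a fitted effect of over 55% in size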
#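 Read-out is CellTiter-Glo luminescence after 10 minutes at room temperature, following 48 hours' compound treatment of HT-1080-NT cells (750 cells/well, RPMI, 5% FBS, 37 degrees C).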
# * marks the source's active call; other numbers are inactive results; ? = inconclusive; · = not tested or not shown; ! = not confirmed by another sample. Unless noted, calls come from the whole dose curve; as a rule, active = well fitted curve in the direction sought with a large enough effect; inconclusive = small, poorly fitted or top-dose-only effect, or another doubt; inactive = no such curve, though single readings can be large; an effect the other way counts as inactive or inconclusive. Unless noted, % is set by controls: 0 for no effect and ±100 for the full control effect.
SMILES,IL1B secr inh,HT1080 IDH1KD tx,DT40 TDP1 CPT,TDP1 cell noCPT,HT1080-NT tox
COc1ccc(N(Cc2cccs2)C(=O)c2ccccc2C)cc1,·,·,11.6µM*,13µM*,·
CCOc1cc(N2CCOCC2)c(OCC)cc1NC(=O)COc1cccc(CC)c1,15.3,-1.6%,18.4µM*,8.2µM*,-1.7%
CC(/C=C/c1ccccc1)=N\NC(=O)c1ccc2c(c1)OCCO2,-11.2,-26.4%,?,?,-13.6%
Cn1ccnc1SCC(=O)c1c[nH]c2ccccc12,12.4,-3.3%,-20.6%,-14.6%,-8.9%
O=C(Nc1cccc(Cl)c1)OCCN1CCN(Cc2ccccc2)CCC1=O,-2.1,1.2%,?,18.4µM*,2.8%
CCCC(=O)NC(c1ccc(N(C)C)cc1)c1ccc2cccnc2c1O (stereo unspecified),172.1,?,0.651µM*,0.92µM*,?
COC(=O)N1C(=O)[C@](c2ccccc2)(C2CCCC2)N1C(=O)OC,-95.6*,-0.1%,?,?,-0.1%
COc1cccc(Cn2nnc(C(=O)Nc3ccc(C)cc3)c2N)c1,?,1.7%,-14.1%,-14.4%,2.8%
COc1ccccc1-n1c(-c2ccccc2)c[n+]2c1CCc1ccccc1-2,-98.8*!,13µM*,0.326µM*,0.013µM*,14.6µM*
COc1ccc(CN2CCOc3ccc(CN4CCC(O)CC4)cc3C2)c(OC)c1OC,·,·,-22.1%,-22.0%,·
O=C(Nc1ccc(-c2nc3cc(NC(=O)c4ccccc4F)ccc3o2)cc1)c1ccccc1F,·,·,14.6µM*,13µM*,·
COC(=O)c1ccccc1NC(=O)c1cn(-c2ccc(C)c(C)c2)c(=O)c2ccccc12,0.0,3.5%,?,23.1µM*,3.9%
C/C(=N\NC(=O)c1cc(C)nc2ccccc12)c1ccc([N+](=O)[O-])cc1,13.7,-25.0%,-25.4%,-24.7%,-14.5%
CC(=O)c1cc2cccc(OC3(C)CCN(Cc4ccc5ccccc5c4)C3)c2o1 (stereo unspecified),-2.9,?,18.4µM*,?,-29.6%
COc1ccc(CNC(=O)C2CCN(c3cc(C(=O)Nc4cccc(OC)c4)ccn3)CC2)cc1,-5.4,-0.5%,?,?,-2.8%
CCN(CC)c1ccc(S(=O)(=O)N2CCOCC2)cc1NC(=O)COC(=O)c1ccco1,-6.1,5.1%,3.0%,-24.2%,12.5%
COc1ccc(C(CNC(=O)c2cc(C)oc2C)N2CCOCC2)cc1 (stereo unspecified),-3.9,-4.6%,?,?,-4.8%
Cc1cc(SCC(=O)Nc2ccccc2)n2ncc(-c3ccccc3)c2n1,-54.7*,-19.5%,?,-55.7%,-14.6%
CC(=O)Nc1nc(Cn2nnc(-c3ccc4c(c3)OCO4)n2)nc(N(C)C)n1,3.3,-0.6%,2.2%,?,-0.8%
Cc1ccc(C(=O)NC2CCCC2)cc1S(=O)(=O)N1CCCCC1,27.0,-7.3%,-21.7%,11.0%,-3.7%
Cc1cc(C)n(-c2ccc(C(=O)N3CCc4ccccc43)cc2)n1,?,-10.2%,?,16.4µM*,-12.5%
CC1NC(=O)NC1CCCCCC(=O)NCCc1ccccc1 (stereo unspecified),-96.0*,-0.6%,-7.5%,-8.7%,7.7%
CCN(CC)c1cccc(OC2=NS(=O)(=O)c3ccccc32)c1,3.5,0.3%,8.2µM*,16.4µM*,-4.2%
COc1ccc(NC(=O)CN(C)C(=O)/C=C/c2cn(-c3ccccc3)nc2-c2ccc(C)cc2)cc1,-7.9,-9.9%,?,20.6µM*,-12.5%
COc1ccc(OC)c(C2C(C(=O)c3ccccc3)=C(C)Nc3nc4ccccc4n32)c1 (stereo unspecified),24.8,4.9%,-22.5%,?,-2.4%
SMILES,IL1B secr inh,HT1080 IDH1KD tx,DT40 TDP1 CPT,TDP1 cell noCPT,HT1080-NT tox
Cc1ccc(NC(=O)N2C3CCCC2CC(NC(=O)C2CC2)C3)cc1 (stereo unspecified),18.9,10.0%,2.1%,-14.8%,18.5%
O=S(=O)(NCc1ccccc1)c1ccccc1Br,6.3,2.3%,-1.5%,-24.2%,5.5%
O=C(NCCCN1C(=O)c2ccccc2C1=O)OCc1ccccc1,-1.0,10.8%,4.6%,-7.2%,7.9%
Cc1ccc(OC2=NS(=O)(=O)c3ccccc32)cc1,35.3,13.5%,2.5%,4.6%,-1.4%
Cc1ccc(CNC(=O)c2ccc3c(c2)c(C)c(C)n3Cc2ccc(Cl)cc2)o1,·,·,?,5.17µM*,·
Cc1ccc2nc(-c3ccccn3)cc(C(=O)NCCc3ccc(F)cc3)c2c1,15.0,3.2%,?,20.6µM*,-0.9%
CSc1ncnc2c1ncn2CCCNc1ccc(C)c(C)c1,22.9,-6.2%,?,20.6µM*,-1.9%
Cc1ccc2c(c1)nnn2C1CCN(CC(=O)N(c2ccccc2)c2ccccc2)CC1,?,-3.9%,13µM*,13µM*,-24.3%
COc1ccc(-c2nc3c(c(=O)[nH]c(=O)n3Cc3ccccc3)n2CCO)cc1,50.5,-17.1%,2.1%,-9.0%,?
Cc1ccc(N(Cc2cccs2)C(=O)c2ccccc2[N+](=O)[O-])cc1,·,·,14.6µM*,9.2µM*,·
CCOC(=O)c1cccc(NS(=O)(=O)c2cc(-c3cnc(C4CC4)o3)ccc2C)c1,·,·,2.59µM*,2.06µM*,·
CCOC(=O)c1c(-c2ccccc2)oc2ccc(NS(=O)(=O)c3ccc(OC)cc3)cc12,·,·,4.61µM*,3.26µM*,·
COC(=O)N1CCC2(CCCN(C(=O)Nc3ccc(OC)cc3)C2)CC1,·,·,2.8%,-4.7%,·
CCCNC(=O)Nc1ccsc1C(=O)OC,-10.8,21.6%,-20.2%,-27.8%,12.2%
Cn1cccc1Cc1nnc(SCC(=O)Nc2cccc(F)c2)n1CCc1ccccc1,-21.2,-14.2%,23.1µM*,?,-1.1%
c1cc(-c2ccncc2)ccn1,28.7,·,10.3µM*,16.4µM*,·
CCOc1ccccc1C(=O)NCC(=O)N(C)CC(=O)Nc1ccc(N2CCOCC2)cc1,-1.5,10.8%,-0.3%,1.0%,10.5%
CSCCC(NC(=O)COc1ccccc1)C(=O)N1CCCC(C)C1 (stereo unspecified),-17.5,-0.9%,-23.7%,-12.0%,4.0%
C[C@@H]1CCCCO[C@H](CN(C)Cc2ccc3c(c2)OCO3)[C@@H](C)CN([C@H](C)CO)C(=O)c2cc(NC(=O)c3ccccc3)ccc2O1,?,?,20.6µM*,14.6µM*,?
O=C(O)/C=C/c1ccc2c(c1)S(=O)(=O)N(C1CCCC1)[C@H]2CC(=O)O,·,·,-16.9%,-3.3%,·
CCCCn1c(-c2ccc(Cl)c(Cl)c2)nc2cc3[nH]c(=O)c(C(C)C)nc3cc21,34.7,-29.3%,?,?,-10.4%
Cc1cc(OCC(=O)Nc2cnn(CCCC(=O)O)c2)ccc1Cl,15.5,8.5%,-26.4%,-1.3%,1.9%
